High-throughput results as filed in PubChem BioAssay.
This excerpt belongs to a sample that is enriched for hits.
RE007 growth inh: less growth of the S. pombe RE007 Vpr strain. AID 651644. Potency, µM (top dose mostly 92.2 µM), for inactives: top-dose activity change, negative = less growth, hits mostly inhibitors. S. pombe RE007 Vpr strain, BacTiter-Glo ATP luminescence, 24 h. 360,000 tested, 0.21% active; active = well fitted falling curve with a large enough effect; inconclusive = small, poorly fitted or top-dose-only effect; inactive = no such curve, though single readings can be large or run the other way; also: potency is read from the fitted curve at half-maximal effect; % is scaled to controls: 0 for no effect and ±100 for the full control effect; nearly all actives have a fitted effect of over 50% in size
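Fission yeast strain RE007, carrying one chromosomally integrated HIV-1 vpr copy, was seeded at OD 0.01 in PMG+AL medium with 23 nL pinned compound. After 24 h at 30 °C and 99% humidity, viability was read by BacTiter-Glo luminescence.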
Cycloheximide cs: counter-screen for Shiga toxin inhibitors: cycloheximide protein synthesis inhibition; cell reporter, cycloheximide protein synthesis inhibition counterscreen; max response, %; AID 2314; 300,000 tested, 12% active; in the data active = max response mostly above about 13%, no sharp cut-off; inactive = mostly below about 14%; also: read at 38.3 µM for the half of the compounds with a filed dose; 0% is about no effect
LmPK inh: LmPK (Leishmania mexicana) enzyme inhibition | purified LmPK, Kinase-Glo ATP luminescence, 1 h | Potency, µM (highest dose often 57.5 µM), for the others: top-dose activity change, negative = inhibition, most hits filed as inhibitors | 290,000 tested, 0.37% active | AID 1721; also: potency is read from the fitted curve at half-maximal effect; % is scaled to controls: 0 for no effect and ±100 for the full control effect
Target sequence (Q27686 whole entry, looked up): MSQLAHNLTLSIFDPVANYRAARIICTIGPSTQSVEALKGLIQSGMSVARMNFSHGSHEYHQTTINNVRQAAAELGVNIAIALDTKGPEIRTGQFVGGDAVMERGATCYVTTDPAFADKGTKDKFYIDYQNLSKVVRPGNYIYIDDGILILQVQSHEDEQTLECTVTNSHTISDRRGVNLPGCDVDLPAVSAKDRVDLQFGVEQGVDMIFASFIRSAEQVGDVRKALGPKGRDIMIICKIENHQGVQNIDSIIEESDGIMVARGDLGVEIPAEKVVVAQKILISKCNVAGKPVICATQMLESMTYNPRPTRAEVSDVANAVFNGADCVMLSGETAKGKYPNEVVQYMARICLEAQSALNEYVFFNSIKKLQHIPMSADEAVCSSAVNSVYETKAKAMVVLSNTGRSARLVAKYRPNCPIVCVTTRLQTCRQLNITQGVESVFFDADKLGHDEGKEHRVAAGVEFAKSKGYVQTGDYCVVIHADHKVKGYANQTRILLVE
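Pyruvate kinase activity monitored as ATP production (luciferase luminescence). Conditions: 0.1 nM enzyme, 0.5 mM PEP, 0.1 mM ADP, 1 h, RT; normalized against uninhibited and no-enzyme wells.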
TbPYK inhibitor: blocks Trypanosoma brucei pyruvate kinase; Potency, µM (top dose mostly 76.8 µM), for inactives: at the top dose activity, negative = inhibition, usual class: inhibitors; 410,000 tested, 0.12% active; Q57TT1; TbPYK enzyme, Kinase-Glo Plus ATP luminescence, 45 min; also: potency is read from the fitted curve at half-maximal effect; % is scaled to controls: 0 for no effect and ±100 for the full control effect; nearly all actives have a fitted effect of over 50% in size
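Glycolytic pyruvate kinase of T. brucei was incubated with substrate, test compound and 130 uM ADP for 45 minutes at room temperature. Luminescent Kinase-Glo Plus signal was measured after 10 minutes.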
FBPA Giardia inh: blocks Giardia fructose-bisphosphate aldolase activity; A8B2U2; purified Giardia FBPA; Potency, µM (titrated, usually from 59.6 µM), for the others: at the highest dose activity, negative = inhibition, most hits filed as inhibitors; 290,000 tested, 0.71% active; also: potency is read from the fitted curve at half-maximal effect; % is scaled to controls: 0 for no effect and ±100 for the full control effect; nearly all actives have a fitted effect of over 55% in size
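40 nM FBPA preincubated 10 min at RT with compound (up to 57.5 uM final), then substrate plus GAPDH/TPI/NAD/arsenate coupling and diaphorase/resazurin added. Fluorescence read after 20 min at RT, 525/598 nm.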
Shiga inhibitor: blocks Shiga toxin action in Vero cells; Vero cells, Shiga toxin protein synthesis inhibition reporter; 290,000 tested, 9.2% active; inhibition, % at 38.7 µM; AID 2315; in the data active = inhibition mostly above about 28%, no sharp cut-off; inactive = mostly below about 43%; also: 0% is about no effect
* marks the source's active call; other numbers are inactive results; [ ] = remark or other dose. Unless noted, calls follow the shape of the dose curve; as a rule, active = well fitted curve in the direction sought with a large enough effect; inconclusive = small, poorly fitted or top-dose-only effect, or another doubt; inactive = no such curve, though single readings can be large; an effect the other way counts as inactive or inconclusive.

`COc1ccccc1N1Cc2ccccc2C1` gave RE007 growth inh -16%, Cycloheximide cs 21*, LmPK inh -6%, TbPYK inhibitor 4%, FBPA Giardia inh -27% and Shiga inhibitor 4.
Screening Cc1ccsc1CCN1C(=O)N(c2ccccc2)C(=O)C1CC(=O)Nc1ccc(F)cc1 (stereo unspecified) returned TbPYK inhibitor 4%.
For O=C(NCCSCc1ccccc1Cl)C1CCN(S(=O)(=O)Cc2ccccc2)CC1 the results were TbPYK inhibitor -10%.
COc1ccc(C(=O)NC(C)C2CC3CCC2C3)cc1 (stereo unspecified) was read as RE007 growth inh 14%, Cycloheximide cs 11*, LmPK inh 1%, TbPYK inhibitor -4%, FBPA Giardia inh 2% and Shiga inhibitor 15.
`O=C(Cn1nnc(-c2ccc(OCc3ccccc3F)cc2)n1)N1CCOCC1` gave RE007 growth inh -2%, Cycloheximide cs 21*, LmPK inh 4%, TbPYK inhibitor -4%, FBPA Giardia inh -3% and Shiga inhibitor active.
CC(=O)N1CCc2cc(S(=O)(=O)NCCC(=O)Nc3cc(C)cc(C)c3)ccc21 was read as RE007 growth inh 12%, Cycloheximide cs 0, LmPK inh 3%, TbPYK inhibitor -8%, FBPA Giardia inh 1% and Shiga inhibitor -7.
For CC(/C=N/NC(=O)c1cccnc1)=C\c1ccccc1 the results were RE007 growth inh 1%, Cycloheximide cs 49*, LmPK inh -2%[11.5 µM], TbPYK inhibitor 1%, FBPA Giardia inh 12% and Shiga inhibitor 84*.
For c1ccc2c(c1)nc(Nc1ccc3c(c1)OCO3)c1nnnn12 the results were RE007 growth inh -11%, Cycloheximide cs 39*, LmPK inh -1%, TbPYK inhibitor -5%, FBPA Giardia inh -4% and Shiga inhibitor 130*.
For CC/C(=N\NC(=O)c1c[nH]c2ccccc12)c1cccs1 the results were RE007 growth inh 6%, Cycloheximide cs 62*, LmPK inh -1%, TbPYK inhibitor 5%, FBPA Giardia inh -12% and Shiga inhibitor 61*.
Screening F[B-](F)(F)COc1ccccc1 returned RE007 growth inh -10% and TbPYK inhibitor -5%.
Screening C/C(=N/Nc1ncc(Br)cn1)c1ccc(Br)cc1 returned RE007 growth inh 2%, Cycloheximide cs 2, LmPK inh 5%, TbPYK inhibitor inconclusive, FBPA Giardia inh 12% and Shiga inhibitor 33.
For COC(=O)C[C@@H]1C[C@@H]2c3cc(NC(=O)Cc4ccncc4)ccc3O[C@@H]2[C@@H](CO)O1 the results were RE007 growth inh 26% and TbPYK inhibitor 1%.
Screening CC1(C)CC(=O)C=C(NNC(=O)c2ccc(N)cc2)C1 returned RE007 growth inh 5%, Cycloheximide cs 6, LmPK inh 1%, TbPYK inhibitor -8%, FBPA Giardia inh -1% and Shiga inhibitor 6.
For CN(c1ncnc2onc(-c3cccc(Cl)c3)c12)C1CCCCC1 the results were TbPYK inhibitor 0%.
Screening COC(=O)c1cc2ccccc2c(=O)s1 returned RE007 growth inh inconclusive, Cycloheximide cs 15*, LmPK inh -4%, TbPYK inhibitor 0%, FBPA Giardia inh 5% and Shiga inhibitor 9.
`O=C(O)c1ccc(C(=O)Nc2ccc(F)cc2)cc1` gave RE007 growth inh -1% and TbPYK inhibitor -1%.
For COC(=O)Cn1c(=NC(=O)c2ccc(Cl)s2)sc2cc(C)ccc21 the results were RE007 growth inh -5%, Cycloheximide cs 18*, LmPK inh -1%, TbPYK inhibitor -6%, FBPA Giardia inh 0% and Shiga inhibitor 39.
Screening Cc1ccc(CC(=O)Nc2cc([N+](=O)[O-])ccc2F)cc1 returned RE007 growth inh -7%, Cycloheximide cs 2, LmPK inh -5%, TbPYK inhibitor -9%, FBPA Giardia inh 3% and Shiga inhibitor -13.
Cc1cccc2nc(CSc3nc4ccccc4[nH]3)cn12 was read as RE007 growth inh -10%, Cycloheximide cs 13, LmPK inh -3%, TbPYK inhibitor -3%, FBPA Giardia inh -4% and Shiga inhibitor 24.
For Cc1ccc(Nc2nnc(-c3ccc(C)c(S(=O)(=O)N4CCOCC4)c3)c3ccccc23)c(C)c1 the results were TbPYK inhibitor -8%.
`Cc1cccc(/C=N\N=C\c2cccc(C)c2)c1` gave RE007 growth inh -14%, Cycloheximide cs 53*, LmPK inh 4%, TbPYK inhibitor -1% and FBPA Giardia inh 12%.
For CC1=NOC(=O)/C1=C\c1ccc(-c2ccccc2Br)o1 the results were RE007 growth inh inconclusive, Cycloheximide cs -7, LmPK inh -9%, TbPYK inhibitor inconclusive, FBPA Giardia inh -25% and Shiga inhibitor -9.
For COC(=O)c1sc(-c2ccccc2)cc1NC(=O)C1CC1 the results were RE007 growth inh 35%, Cycloheximide cs 7, LmPK inh 5%[11.5 µM], TbPYK inhibitor -4%, FBPA Giardia inh 9% and Shiga inhibitor 18.
`COc1ccc(S(=O)(=O)N2Cc3ccccc3CC2C(=O)Nc2nccs2)cc1OC` (stereo unspecified) gave RE007 growth inh -7%, Cycloheximide cs 43*, LmPK inh 4%, TbPYK inhibitor -6%, FBPA Giardia inh 3% and Shiga inhibitor 92*.
`Cc1ccc(-c2nc(C#N)c(NCc3cccc4c3OCO4)o2)cc1` gave RE007 growth inh 7%, Cycloheximide cs 26*, LmPK inh 3%, TbPYK inhibitor -13%, FBPA Giardia inh -8% and Shiga inhibitor 59*.
`COC(=O)Cn1c(C)nc2c(sc3nc(C)cc(C)c32)c1=O` gave RE007 growth inh -28%, Cycloheximide cs 49*, LmPK inh -3%, TbPYK inhibitor -14%, FBPA Giardia inh 1% and Shiga inhibitor 111*.
For Cc1ccc(N2CCn3c2nc2c3c(=O)n(CCc3ccccc3)c(=O)n2C)cc1C the results were TbPYK inhibitor 2%.
For COc1ccc(-c2csc(NC(=S)NC(=O)c3ccco3)n2)cc1Br the results were RE007 growth inh -3%, Cycloheximide cs 10, LmPK inh -2%, TbPYK inhibitor 3% and Shiga inhibitor 4.
Screening COCCc1nn2c(=O)cc(COC(=O)c3ccc4c(c3)OCO4)nc2s1 returned TbPYK inhibitor -3%.
For Oc1ccc2ccccc2c1/C=C/c1ccc2c(Br)cc(Br)c(O)c2n1 the results were RE007 growth inh 13% and TbPYK inhibitor -3%.
